Rows were chosen to be rich in hits. Some 3.4% of all compounds tested hit in one or more screens of this group.
GBA activity = alters purified human glucocerebrosidase activity. P04062. purified enzyme, resorufin glucoside fluorescence (screen aimed at inhibitors), 20 min. Potency, µM. hit rate 1.1% among 48,000. AID 360; in the data active means potency below about 15 µM; inconclusive means mostly about 16 µM to 33 µM;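 further: the screen sought inhibitors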
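Wild-type enzyme at 0.2 nM final in 50mM citric acid/KH2PO4, 10mM sodium taurocholate, 0.01% tween-20, pH 5.9, with resorufin beta-D-glucopyranoside at 30 uM final. Compounds titrated, 20 min at RT, red fluorescence read; AC50 from titration.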
FLuc inh = firefly luciferase inhibition; P08659; purified firefly luciferase, luminescence, 8 min; Potency, µM (titrated, usually from 57.1 µM), for inactives: top-dose activity change, negative = inhibition, actives largely listed as inhibitors; hit rate 2.2% among 72,000; AID 411; active means well fitted inhibition curve with a large enough effect; inconclusive means small, poorly fitted or top-dose-only effect; further: on the % scale 0 is the no-effect control and ±100 the full control effect; nearly all actives have a fitted effect of over 40% in size
Target sequence (P08659 whole entry, looked up): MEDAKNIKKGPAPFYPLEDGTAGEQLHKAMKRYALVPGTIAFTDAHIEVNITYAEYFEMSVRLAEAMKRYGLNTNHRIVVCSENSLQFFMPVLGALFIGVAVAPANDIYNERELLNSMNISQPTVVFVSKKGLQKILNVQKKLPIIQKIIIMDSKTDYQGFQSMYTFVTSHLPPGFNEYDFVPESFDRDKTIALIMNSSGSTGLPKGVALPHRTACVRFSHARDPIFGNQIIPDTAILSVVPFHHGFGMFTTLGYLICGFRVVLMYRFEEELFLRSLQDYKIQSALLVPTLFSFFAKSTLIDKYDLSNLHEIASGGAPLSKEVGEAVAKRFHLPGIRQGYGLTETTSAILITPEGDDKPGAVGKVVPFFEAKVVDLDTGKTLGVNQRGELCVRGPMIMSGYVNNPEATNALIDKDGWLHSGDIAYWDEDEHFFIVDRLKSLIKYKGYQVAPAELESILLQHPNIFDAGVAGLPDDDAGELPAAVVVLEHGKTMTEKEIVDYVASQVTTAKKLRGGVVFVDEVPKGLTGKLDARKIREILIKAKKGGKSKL
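Luminescence read-out after 8 min at room temperature; enzyme reaction used luciferin plus 10 uM ATP (linear range) in imidazole buffer pH 7.2 with KCl, MgCl2, Tween 20 and BSA. Each sample was run as a titration.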
PK Bst = pyruvate kinase (B. stearothermophilus) modulation; purified pyruvate kinase, luminescence ATP production; ribose 5-phosphate activator present at AC10; Potency, µM; hit rate 1.2% among 51,000; AID 361; in the data active means potency below about 11 µM; inconclusive means mostly about 12 µM to 25 µM;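 the screen sought inhibitors and activators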;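 further: scaled between full activation by ribose 5 phosphate and full inhibition by luteolin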
* hit, by the source's call; i = inactive; ? = inconclusive; . = not tested or not shown; [ ] = remark or other dose. Potency means the concentration at half of the fitted maximal effect.

SMILES	GBA activity	FLuc inh	PK Bst
Cc1cc2ccccc2c(=O)n1CC(=O)Nc1ccc2c(c1)OCO2	>76.9	1.1%	>57
O=C1C(C=NCc2cccnc2)=C(O)c2ccccc21	.	10µM*	.
Cc1cc(N2CCC(C)CC2)n2ncc(-c3ccccc3)c2n1	i	15.8µM*	?
CCCc1c(C)c2cccc(C)c2[nH]c1=O	.	-10.5%	.
N#Cc1ccc(-c2nnnn2-c2ccc3c(c2)OCO3)cc1	14.8*	0.1%	>57
NC(N)=NCCSSCCN=C(N)N	.	0.2%	.
CCOC(=O)c1cnc(SCC(=O)c2ccc3c(c2)OCCO3)nc1N	>76.9	3.7%	>57
O=C(O)c1ccc(CSc2nc3ccccc3o2)cc1	>76.9	-9.5%	>57
O=C(CN1CCN(S(=O)(=O)c2ccc(Cl)cc2)CC1)Nc1ccc2c(c1)OCCO2	>76.9	8.2%	i
CC(C)COc1ccc(-c2nnc(-c3ccco3)o2)cc1	>76.9	15.8µM*	9.48*
c1ccc(Nc2nc3ccccc3[nH]2)nc1	>76.9	20µM*	i
O=C(Nc1ccncc1)Nc1ccccn1	>76.9	-0.6%	.
Cc1cnc(CNc2nc(-c3ccc4c(c3)OCO4)nc3ccccc23)cn1	.	-9.3%[2.29 µM]	.
COc1ccc(O[C@H]2C=C[C@@H](c3ccccc3)O[C@H]2COC(=O)CC/C(C)=N\OC[C@@H](C)[C@H](OCc2ccccc2)C(C)C)cc1	.	1.2%[11.4 µM]	.
Cc1[nH]c(C)c(CN(C)C)c1CN(C)C	.	-0.7%[11.4 µM]	.
CC(C)Cn1c(=O)c2c(nc3n2CCCN3CCc2ccccc2)n(C)c1=O	>15.4	1.8%	>57
C[C@@H]1/C=C\CC(=O)OC[C@H](C)C(=O)N[C@@H](C)C(=O)OC1	.	-0.1%[11.4 µM]	.
Cc1cc(C(=O)COC(=O)CN(C)S(=O)(=O)c2ccc(Cl)cc2)c(C)n1CC1CCCO1 (stereo not drawn)	>76.9	-12.9%	>57
COCCCNC(=O)CCC(=O)Nc1ccc2nc(N3CCOCC3)cc(C)c2c1	6.8*	-16.6%	>57
O=C(COC(=O)c1ccccc1NC(=O)c1ccco1)Nc1ccc2c(c1)OCO2	>76.9	-7.7%	>57
CC1CCN(Cc2nc3c(c(=O)n(C)c(=O)n3C)n2Cc2c(F)cccc2Cl)CC1	>76.9	4.4%	>57
O=C(Nc1ccccc1)N1CCC2(CC1)CCN(C(=O)c1ccncc1)CC2	.	0.5%[11.4 µM]	.
O=C1CN(C(=O)c2ccco2)C(c2ccc(F)cc2)c2cc(Cl)ccc2N1 (stereo not drawn)	>76.9	3.1%	>57
CC1(C(=O)CSc2nc3ccccc3s2)CCC(=O)O1 (stereo not drawn)	.	0.4%[25.5 µM]	10.2*
Cc1ncoc1C(=O)Nc1ccccc1C(N)=O	>76.9	0.0%	>57
SMILES	GBA activity	FLuc inh	PK Bst
CCN(CCCCOC(=O)c1ccc(OC)c(OC)c1)[C@@H](C)Cc1ccc(OC)cc1	.	12.0%[25.5 µM]	.
CCc1ccc(CNc2ccc(N3CCN(C(C)=O)CC3)cc2)cc1	12.4*	-0.5%	>57
CCOc1ccc(N2Cc3ccccc3C2)cc1	.	10µM*	.
COc1ccc(S(=O)(=O)N2CCN(c3cc(-c4ccccc4)nc4ncnn34)CC2)cc1	>76.9	-0.2%	>57
Cc1ccc(OCCn2c(=O)cnc3ccccc32)cc1	>76.9	-3.0%	>57
CN(C)c1ncnc2ccc(-c3cccc(C#N)c3)cc12	.	1.1%[2.29 µM]	.
O=c1c(-c2ccc(F)cc2)nc2cncnc2n1C1CC1	.	1.3%[11.4 µM]	.
O=C(CSc1nnc(COc2cccc3cccnc23)o1)c1ccc(F)cc1	>76.9	-1.1%	10.3*
Cc1cc(NC(=O)Cn2cnc3c(cnn3C(C)(C)C)c2=O)no1	>76.9	-1.4%	>57
C[C@H]1[C@H](C)CC[C@]2(C(=O)O)CC[C@]3(C)C(=CC[C@@H]4[C@]5(C)C[C@H](O)[C@@H](O)[C@@](C)(CO)[C@@H]5[C@H](O)C[C@@]43C)[C@H]12	.	-1.6%[11.4 µM]	.
NNC(=O)CCc1ccc2ccc3ccccc3c2c1	.	0.8%[11.4 µM]	.
COCCNc1cc(-c2ccccc2C(F)(F)F)ncn1	.	-1.4%[2.29 µM]	.
COc1ccc(Oc2ncc3ncc(=O)n(C[C@H]4CCCO4)c3n2)cc1	.	-0.5%[11.4 µM]	.
Cc1ccc(-c2noc(CN3CCN(c4ccccc4F)CC3)n2)cc1	.	5.4%	.
COc1ccc(N2CCN(C(=O)CSc3ncccc3-c3nc4ccccc4[nH]3)CC2)cc1	>76.9	12.6µM*	.
CCc1cc(C(=O)Cc2nc3ccccc3[nH]2)c(O)cc1O	?	10µM*	>57
CCCN1CCN(CCCNC(=O)C2CCCN(c3nc4ccc(OCC)cc4s3)C2)CC1 (stereo not drawn)	>76.9	7.94µM*	i
COc1cccc(C(=O)Nc2c(C(N)=O)oc3ccccc23)c1	.	-13.5%	.
CN(C)CCNc1nc2c(c(=O)n(C)c(=O)n2C)n1C	.	4.3%[11.4 µM]	.
CC(C)=NO[C@@H](C)CN1CCCc2nc(C)c(C)cc21	.	-0.2%[11.4 µM]	.
COc1cc(CNc2nc3ccccc3[nH]2)cc(OC)c1OC	>76.9	2.0%	>57
COc1ccc2c(c1OC)C(=O)N(c1cccc(C)c1)C2	>76.9	7.94µM*	?

Compound activity: PubChem BioAssay, National Center for Advancing Translational Sciences (NCATS)
